Assay [1] in a line: qHTS assay to identify small molecule agonists of the constitutive androstane receptor (CAR) signaling pathway - cell viability counter screen (AID 1224836). Further: on the % scale 0 is the no-effect control and ±100 the full control effect; nearly all actives have a fitted effect of over 45% in size. The essentials:
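Double-stable HepG2 hepatoma cells (hCAR plus CYP2B6-2.2kb) are treated for 23 h at 37 C with test compounds in 15-point concentration series. PK11195 at 0.75 uM final is co-added. Cell viability is quantified by CellTiter-Fluor.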
In general terms: qHTS replaces the single test concentration by a dilution series.

Assay [2] deals with Nuclear receptor subfamily 1 group I member 3 (Homo sapiens) (UniProt Q14994). In words: qHTS assay to identify small molecule antagonists of the constitutive androstane receptor (CAR) signaling pathway (AID 1224838).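 Further: HepG2 cells stably expressing hCAR with CYP2B6 luciferase reporter stimulated by CITCO; on the % scale 0 is the no-effect control and ±100 the full control effect; nearly all actives have a fitted effect of over 40% in size.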 The essentials:
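Read-out: ONE-Glo luciferase luminescence after 30 min at room temperature. HepG2-CYP2B6-hCAR double-stable cells, compounds in 15-point titration plus 50 nM CITCO final, 24 h at 37 C/5% CO2.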

For assay [3] the target is unchanged. In words: qHTS assay to identify small molecule agonists of the constitutive androstane receptor (CAR) signaling pathway (AID 1224839).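 Further: HepG2 cells stably carrying human CAR and a CYP2B6 luciferase reporter; on the % scale 0 is the no-effect control and ±100 the full control effect; nearly all actives have a fitted effect of over 15% in size.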 The gist of the method:
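Readout: firefly luciferase luminescence via ONE-Glo. System: HepG2 double-stable for hCAR and CYP2B6-2.2kb. Conditions: 15-point compound titration, PK11195 at 0.75 uM final, 24 h incubation.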

Assay [4] can be described thus: qHTS assay to identify small molecule antagonists of the estrogen related receptor signaling pathway with the pleiotropic PPARgamma coactivator (PGC) from Tox21 10K library - cell viability counter screen (AID 1224840; active means well fitted cell-killing curve with a large enough effect in the repeat runs, not every such curve was filed as active; further: on the % scale 0 is the no-effect control and ±100 the full control effect; nearly all actives have a fitted effect of over 40% in size). The essentials:
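Fluorescence read-out of CellTiter-Fluor viability reagent, added after cells had been exposed to compound in DMSO for 17.5 h at 37 C; 30 min development at 37 C/5% CO2. Cells: PGC/ERR line, 2,000/well.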

For assay [5], the target named is Thyrotropin receptor (Homo sapiens) (UniProt P16473). Description: qHTS assay to identify small molecule agonists of the thyroid stimulating hormone receptor (TSHR) signaling pathway (AID 1224843; calls by dose curve; further: on the % scale 0 is the no-effect control and ±100 the full control effect; nearly all actives have a fitted effect of over 45% in size). The essentials: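 Using 15 concentrations per compound in triplicate, cAMP production was monitored in TSHR-HEK293 cells after 30 min compound incubation at RT; HTRF reagents followed, with fluorescence intensity recorded after 1 h.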

Assay [6] can be described thus: qHTS assay to identify small molecule agonists of the hypoxia (HIF-1) signaling pathway - cell viability counter screen (AID 1224844; calls by dose curve; further: on the % scale 0 is the no-effect control and ±100 the full control effect; nearly all actives have a fitted effect of over 50% in size). The essentials:
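CellTiter-Glo luminescence read-out, 30 min RT, taken in the same wells as the beta-lactamase HRE reporter assay; HRE-bla ME-180 cells, 0.5% dialyzed FBS, 17 hr compound treatment at 37C, 5% CO2.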

A short description of assay [7]: qHTS assay to identify small molecule agonists of H2AX (AID 1224845; active means well fitted activation curve with a large enough effect in the signal ratio in the repeat runs, not every such curve was filed as active; the % refers to the signal ratio; further: on the % scale 0 is the no-effect control and ±100 the full control effect). The gist of the method: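 Wild-type CHO-K1 cells plated overnight, then exposed 3 hr at 37C to compounds at 15 concentrations (0.76% DMSO). Lysed, then HTRF anti-pH2AX(S139)-cryptate/anti-H2AX-d2 detection after 24 hr at room temperature; emissions 665 and 620 nm.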
The nature of assay [8]: qHTS assay to identify small molecule agonists of the hypoxia (HIF-1) signaling pathway (AID 1224846; active means well fitted activation curve with a large enough effect in the signal ratio in the repeat runs, not every such curve was filed as active; the % refers to the signal ratio; further: on the % scale 0 is the no-effect control and ±100 the full control effect). The gist of the method: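 Beta-lactamase FRET read-out (CCF4-AM substrate) from ME-180 cells carrying an HRE-driven bla reporter, after 17 hrs compound exposure at 37C/5% CO2. Cells were seeded at 2,000 per well in 0.5% dialyzed FBS medium and preincubated 5 hrs.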
Assay [9] in a line: qHTS assay to identify small molecule agonists of H2AX - cell viability counter screen (AID 1224847; calls by dose curve; further: top concentration of the series differs between compounds; on the % scale 0 is the no-effect control and ±100 the full control effect; nearly all actives have a fitted effect of over 30% in size). The gist of the method: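 For this counter screen, overnight-attached CHO-K1 cells received test compounds (15 concentrations, 0.76% DMSO final); 3 hr later at 37C, CellTiter-Glo reagent was added and luminescence recorded after 30 min at room temperature.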
Assay [10] is described as follows: qHTS RealTime-Glo MT Cell Viability Assay in HepG2 cells - 24 hour (AID 1224867). Further: on the % scale 0 is the no-effect control and ±100 the full control effect; nearly all actives have a fitted effect of over 50% in size. The essentials: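 Cells + NanoLuc/prosubstrate dispensed (600 cells/well) → 5 h at 37 C/5% CO2 → compounds in DMSO transferred → 40 h incubation at 37 C, luminescence read at 0, 8, 16, 24, 32, 40 h.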
The nature of assay [11]: qHTS RealTime-Glo MT Cell Viability Assay in HEK293 cells - 32 hour (AID 1224868). Further: nearly all actives have a fitted effect of over 50% in size. Further: potency means the concentration at half of the fitted maximal effect. The essentials: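 Tox21 10K qHTS, HEK293, 600 cells/well, RealTime-Glo reagent co-dispensed with cells; 5 h preincubation, compound by pintool, 37 C, luminescence at 0–40 h.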
Assay [12] in a line: qHTS RealTime-Glo MT Cell Viability Assay in HepG2 cells - 40 hour (AID 1224870). Further: on the % scale 0 is the no-effect control and ±100 the full control effect; nearly all actives have a fitted effect of over 50% in size. The gist of the method:
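HepG2 cells mixed with RealTime-Glo MT reagents (NanoLuc plus cell-permeant prosubstrate) were seeded at 600 cells/well, incubated 5 h at 37 C/5% CO2, then pinned with compounds in DMSO; nonlytic luminescence tracked viability during 40 h treatment.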

Assay [13] has as its target Luciferin 4-monooxygenase (Photinus pyralis) (UniProt P08659). Description: qHTS assay to identify small molecule inhibitors of firefly luciferase (AID 1224835). Further: on the % scale 0 is the no-effect control and ±100 the full control effect; nearly all actives have a fitted effect of over 25% in size. The gist of the method: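 Quantitative HTS format; KM concentrations of both substrates. Purified P. pyralis FLuc activity quantified from luminescence images.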
Assay [14] in a line: A CellTox Green Cytotoxicity Assay to monitor cytotoxicity in HEK293 cells - 0 hour (AID 1224869). The essentials: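 Read-out: fluorescence of a cell-impermeant cyanine dye staining DNA of dead cells, proportional to cytotoxicity. HEK293, 600 cells/well with reagent, compound (23 nL DMSO) added after 5 h; reads at 0, 8, 16, 24, 32, 40 h.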
The nature of assay [15]: qHTS assay to identify small molecule antagonists of the constitutive androstane receptor (CAR) signaling pathway - cell viability counter screen (AID 1224837). Further: on the % scale 0 is the no-effect control and ±100 the full control effect; nearly all actives have a fitted effect of over 45% in size. The gist of the method:
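Read-out: CellTiter-Fluor fluorescence after 23 hr at 37 C/5% CO2. Cells: HepG2 double-stable for hCAR and CYP2B6-2.2kb. Compounds tested at 15 concentrations in the presence of CITCO, final concentration 50 nM.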

Assay [16] can be described thus: qHTS assay to identify small molecule antagonists of the estrogen related receptor signaling pathway with the pleiotropic PPARgamma coactivator (PGC) from Tox21 10K library (AID 1224841; call rule not given here). The gist of the method: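 Luminescence read-out (One-Glo luciferase reagent, 30 min at room temperature) from PGC/ERR cells exposed to DMSO-dissolved test compounds for 18 h at 37 C; cells, 2,000 per well, had been preincubated 6 h before compound transfer.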

Assay [17] can be described thus: qHTS assay to identify small molecule agonists of the estrogen related receptor signaling pathway with the pleiotropic PPARgamma coactivator (PGC) from Tox21 10K library (AID 1224842). Further: on the % scale 0 is the no-effect control and ±100 the full control effect; nearly all actives have a fitted effect of over 15% in size. The gist of the method: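 PGC/ERR reporter cells (NTP line) were seeded 2,000 per well, rested 6 h at 37 C/5% CO2, then pin-dosed with compounds in DMSO for 18 h at 37 C; luciferase read by One-Glo luminescence after 30 min at room temperature.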

Assay [18] is described as follows: qHTS assay to identify small molecule agonists of the estrogen related receptor (ERR) signaling pathway from Tox21 library (AID 1224849; calls by dose curve; further: on the % scale 0 is the no-effect control and ±100 the full control effect; nearly all actives have a fitted effect of over 15% in size). The following applies: ERR reporter cell line, ONE-Glo luciferase, 18 h; at 92.4 µM (top of the series) unless noted. The essentials: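 Luminescence readout (ONE-Glo, 30 min RT) after 18 h compound exposure at 37 C of NTP-supplied ERR reporter cells; cells were plated 6 h before compound addition by pin tool.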

Results on 8 compounds are retold here after PubChem BioAssay (Tox21).

A number with no mark means an inactive call. Inconclusive results are not listed. Active and inactive are the calls of the source. Unless noted, the call rests on the fitted dose curve; in most records, active means well fitted curve in the direction sought with a large enough effect in the repeat runs; inconclusive means weak or mixed curves; inactive means no such curve, though single readings can be large; an effect the other way counts as inactive or inconclusive.

Sequence of Nuclear receptor subfamily 1 group I member 3 (Homo sapiens) (Q14994 whole entry, looked up): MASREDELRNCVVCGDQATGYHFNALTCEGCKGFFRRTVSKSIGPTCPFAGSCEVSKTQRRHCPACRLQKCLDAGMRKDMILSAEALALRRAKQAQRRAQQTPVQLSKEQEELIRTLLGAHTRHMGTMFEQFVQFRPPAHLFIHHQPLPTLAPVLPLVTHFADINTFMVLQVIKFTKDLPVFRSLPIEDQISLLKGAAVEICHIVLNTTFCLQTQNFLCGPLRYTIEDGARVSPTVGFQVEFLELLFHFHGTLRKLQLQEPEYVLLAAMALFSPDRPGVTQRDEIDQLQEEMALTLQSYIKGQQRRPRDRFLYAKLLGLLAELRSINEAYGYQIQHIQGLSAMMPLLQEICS
Sequence of Luciferin 4-monooxygenase (Photinus pyralis) (P08659 whole entry, looked up): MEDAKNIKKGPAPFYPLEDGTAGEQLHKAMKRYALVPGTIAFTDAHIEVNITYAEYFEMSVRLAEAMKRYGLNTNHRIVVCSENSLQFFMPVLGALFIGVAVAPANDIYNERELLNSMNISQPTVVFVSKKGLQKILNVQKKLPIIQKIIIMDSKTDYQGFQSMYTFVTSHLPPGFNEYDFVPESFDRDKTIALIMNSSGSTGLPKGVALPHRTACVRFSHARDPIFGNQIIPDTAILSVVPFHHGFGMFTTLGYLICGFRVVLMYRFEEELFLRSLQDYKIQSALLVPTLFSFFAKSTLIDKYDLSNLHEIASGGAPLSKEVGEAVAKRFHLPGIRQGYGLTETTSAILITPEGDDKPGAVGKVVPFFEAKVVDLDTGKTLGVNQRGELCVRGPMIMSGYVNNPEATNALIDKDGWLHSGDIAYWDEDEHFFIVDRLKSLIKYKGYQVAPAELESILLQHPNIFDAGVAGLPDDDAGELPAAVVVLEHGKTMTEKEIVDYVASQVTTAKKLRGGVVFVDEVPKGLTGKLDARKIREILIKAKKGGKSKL
Sequence of Thyrotropin receptor (Homo sapiens) (P16473 whole entry, looked up): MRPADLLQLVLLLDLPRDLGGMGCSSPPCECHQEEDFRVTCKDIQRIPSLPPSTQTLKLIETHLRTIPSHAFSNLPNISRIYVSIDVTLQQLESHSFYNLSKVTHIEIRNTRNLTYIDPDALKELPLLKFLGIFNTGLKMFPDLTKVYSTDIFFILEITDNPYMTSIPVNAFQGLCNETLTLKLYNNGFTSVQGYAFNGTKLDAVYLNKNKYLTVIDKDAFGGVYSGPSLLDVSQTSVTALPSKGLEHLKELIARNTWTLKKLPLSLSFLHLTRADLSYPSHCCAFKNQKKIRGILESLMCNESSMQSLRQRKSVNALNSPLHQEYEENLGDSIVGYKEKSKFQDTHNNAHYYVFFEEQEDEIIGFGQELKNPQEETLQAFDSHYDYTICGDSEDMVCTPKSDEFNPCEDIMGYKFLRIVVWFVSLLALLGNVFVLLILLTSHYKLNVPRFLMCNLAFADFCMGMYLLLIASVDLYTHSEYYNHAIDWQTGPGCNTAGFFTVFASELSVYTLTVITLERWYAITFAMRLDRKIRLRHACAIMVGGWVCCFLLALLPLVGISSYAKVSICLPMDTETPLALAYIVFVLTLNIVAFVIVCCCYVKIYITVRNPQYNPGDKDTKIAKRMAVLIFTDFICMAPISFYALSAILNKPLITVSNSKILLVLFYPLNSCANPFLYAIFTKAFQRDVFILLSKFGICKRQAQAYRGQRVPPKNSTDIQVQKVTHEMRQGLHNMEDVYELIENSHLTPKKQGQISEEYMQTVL

As to `O=C(N[C@H]1CN2CCC1CC2)c1cc2ccoc2cn1`, the Potency entry in assay [1], in [2], in assay [3], in assay [4], in assay [5] and in [6] was “inactive” each time. For the same compound, the Potency result in assay [7], in assay [9], in assay [10], in assay [11] and in assay [12] was “inactive” each time. Also, in assay [8], the call was inactive.

Regarding `O=[N+]([O-])c1ccc2c3c(cccc13)CC2`, the Potency entry in [13], in assay [1], in assay [4], in [5], in assay [6] and in [9] was “inactive” each time. In addition, the Potency entry in assay [10], in assay [11], in [14] and in [12] was “inactive” in each case. In addition, in assay [8], the result was inactive.

With `CC1COC2(c3ccccc3Cl)c3cc(Cl)ccc3NC(=O)CN12` (stereo unspecified), the Potency result in assay [13], in assay [1], in assay [15], in assay [3], in assay [4] and in assay [5] was “inactive” in each case. Moreover, the Potency entry in [6], in assay [7], in [9], in assay [10], in [14] and in [12] was “inactive” in each case. Besides, the Potency in [16] is 21.1 µM (active). Also, the call in [17] was inactive. The activity change, positive = activation in assay [18] was -27.8% [at 42.5 µM].

`c1cc2c(c(N3CCNCC3)c1)OCCO2`: the Potency entry in assay [13], in assay [1], in [15], in assay [4], in assay [5] and in assay [6] was “inactive” in each case. The Potency entry in [7], in assay [9], in [10], in assay [11] and in [12] was “inactive” in each case. Further, the call in assay [8] was inactive.

For `CC(C)CC#N`, the Potency entry in assay [1], in [15], in assay [4], in assay [5], in assay [6] and in assay [7] was “inactive” in each case. For the same compound, the Potency result in assay [9], in assay [10], in assay [11], in assay [14] and in assay [12] was “inactive” in each case.

On to `CC(C)(C)C(=O)C(Oc1ccc(Cl)cc1)n1cncn1` (stereo unspecified), for which the Potency result in assay [13], in assay [1], in assay [2], in assay [3], in assay [4] and in assay [6] was “inactive” throughout. Further, the Potency entry in assay [7], in assay [9], in assay [10], in assay [14] and in assay [12] was “inactive” throughout.

Turning to `C[C@]1(O)CC[C@H]2[C@@H]3CCC4=CC(=O)CC[C@]4(C)[C@@]3(F)[C@@H](O)C[C@@]21C`, the Potency result in assay [13], in assay [1], in [15], in assay [4], in [5] and in assay [6] was “inactive” each time. For the same compound, the Potency result in assay [7], in assay [9], in assay [10], in assay [11], in [14] and in [12] was “inactive” throughout. For the same compound, the call in assay [8] was inactive.

Regarding `Fc1ccc(C2(Cn3cncn3)OC2c2ccccc2Cl)cc1` (stereo unspecified), the Potency result in assay [13], in [15], in assay [2], in assay [3], in [5] and in assay [6] was “inactive” in each case. The Potency result in assay [7], in assay [9], in [10], in [14] and in assay [12] was “inactive” in each case. Moreover, the values for the Potency in assay [16] and in assay [11] were 38.6 µM (active) and 43.6 µM (active), respectively. For the same compound, the result in assay [17] and in assay [8] was inactive. In addition, the activity change, positive = activation in [18] is -40.8%.
